Many of the other results were omitted from the sample, so hits are more common in it than they were.
TTR transcr act: TTR transcription activators in neuroblastoma reporter cells, primary screen, cell-based, luminescence, SH-SY5Y, TTR promoter Gaussia luciferase | AID 1117267, 2014 | 92,000 tested, 1.3% active | 100% = recombinant luciferase protein wells | activation, % at 16.7 µM;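 active means activation above the mean of all tested compounds plus 3 SD, cut at about 9.5% in these data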;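 further: cells exposed to compounds for one day before reading; 0% = median of all test compound wells on the plate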
HuH7 TTR inh: TTR promoter reporter inhibitors in hepatoma cells, counter-screen for TTR transcription activator project, cell-based, luminescence, HuH7 hepatoma | shares compounds with TTR transcr act | HuH7 TTR promoter-Gaussia luciferase reporter | inhibition, % at 16.7 µM | 1,100 tested, 4% active | AID 1117279, 2014;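 active means average inhibition above the solvent-only control wells' mean plus 3 SD, cut at about 15% in these data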;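 further: 0% = cells with DMSO only and 100% = cells with inhibitor control FD; inhibitors lower well luminescence so higher value means more inhibition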
TTR up confirm: TTR transcription activators, retest, confirmation, cell-based, luminescence, SH-SY5Y, triplicate; shares compounds with TTR transcr act; SHSY5Y TTR promoter Gaussia luciferase; 100% = purified Lucia enzyme wells, no cells; activation, % at 16.7 µM; 1,100 tested, under 10 active; AID 1117280, 2014;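 active means mean activation above a set limit taken from the earlier primary screen, cut at about 11% in these data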;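 further: 0% = DMSO-treated cells and 100% = recombinant Lucia luciferase without cells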
An asterisk follows results filed as active.

SMILES	TTR transcr act	others
Cn1ccs/c1=N\C(=O)Nc1ccccc1	52*	HuH7 TTR inh=-3;TTR up confirm=1
CCOc1ccc(C(=O)n2cc(C(=O)OC)c3ccccc32)cc1	0
COc1cccc(C(=O)N2CCC[C@H]2C(=O)N2CCC[C@H]2C(=O)N[C@H](C)c2ccccc2)c1	-1
COc1ccc(C(=O)N2CCN(C)C(C)C2)cc1OC1CCN(C(C)=O)CC1 (stereo not given)	0
O=C/C(=C\Nc1ccccn1)c1nc2cc(Cl)ccc2o1	1
NC(=O)c1ccccc1N/C=C1\CCCCC1=O	1
CCCC1CCC2(CC1)CCC2OC(=S)NCc1ccc(Cl)cc1 (stereo not given)	1
CCC(c1nnnn1Cc1ccco1)N(Cc1cc2cc(C)cc(C)c2[nH]c1=O)CC1CCCO1 (stereo not given)	18*	HuH7 TTR inh=14;TTR up confirm=0
O=S1(=O)c2ccc(N3CC[C@H](O)C3)cc2O[C@@H]2CCN1C2	1
CCOc1ccc(S(=O)(=O)n2ccc(C)n2)cc1	-4
O=C(/C=C/c1ccc(-c2ccccc2)cc1)NC1=NCCS1	3
CCN1CCN(c2nc3sc4c(c3c3ncnn23)CC(C)CC4)CC1 (stereo not given)	11*	HuH7 TTR inh=-31;TTR up confirm=0
Cn1nccc1C(=O)Nc1nnc(C2CC2)s1	-1
C[C@@H]1CN([C@H](C)CO)C(=O)CCCn2nncc2CO[C@H]1CN(C)C(=O)c1cc(-c2ccccc2)on1	3
COc1ccc(Cl)cc1NC(=O)c1cc(C2CC2)on1	-1
CCOC(=O)CCCNC(=O)OC1CC2CC1[C@H]1CCCCN1[C@H]2C (stereo not given in full)	0
CCCCCn1nnnc1C1(C)CCCC(=O)N1Cc1ccco1 (stereo not given)	1
CCOC(=O)c1sc(NC(=O)c2ccc(S(=O)(=O)N3CCOCC3)cc2)nc1-c1ccccc1	-1
COc1ccc(N=Cc2[nH]c3ccccc3c2O)cc1	14*	HuH7 TTR inh=-1;TTR up confirm=0
COc1ccc(CN(C)CC(=O)Nc2ccccc2C(F)(F)F)cc1	-1
O=C(NCc1ccco1)OC1CCC12CCC(c1ccccc1)CC2 (stereo not given)	-1
COc1ccc2c(CCN3C(=O)c4ccccc4C3=O)c(-c3c(CCN4C(=O)c5ccccc5C4=O)c4ccccc4n3C(=O)OC(C)(C)C)[nH]c2c1	0
COC(=O)[C@]12CCCCC=C1N(Cc1ccc(OC)cc1)C(=O)[C@@H]2CC(=O)N1CCC(c2ccccc2)CC1	1
COC(=O)CSc1ccccc1C(=O)OC	19*	HuH7 TTR inh=-13;TTR up confirm=1
O=C(Nc1ccc(Br)cc1)OC1CC2CC1[C@H]1CCCCN1C2 (stereo not given in full)	2
SMILES	TTR transcr act	others
O=C(NCC(c1ccccc1)c1ccccc1)[C@H](Cc1c[nH]c2ccccc12)NC1(C(=O)NC2CCCCC2)CCCCCC1	-1
Cn1nc(CC(=O)NC2CCCCCC2)c2ccccc2c1=O	1
O=C(NC1CCCCN(Cc2ccc(Cl)cc2)C1=O)c1cccc([N+](=O)[O-])c1 (stereo not given)	-1
COc1ccc(CN2C3=NC(c4ccccc4)CC(=O)N3/C(=C\c3ccccc3)C2c2ccccc2)c(OC)c1 (stereo not given)	-1
Cc1ccc([N+](=O)[O-])cc1N=C(c1ccc([N+](=O)[O-])cc1)N1CCOCC1	1
CCC(=O)Nc1ccc(NC(=O)CSc2nnc(-c3ccco3)n2C)cc1	2
Cc1ccc(Sc2nnc(-c3ccccc3)cc2C#N)cc1	4
C[C@@H](N)C(=O)Nc1ccc(Cl)cc1C(=O)c1ccc[nH]1	0
O=C(NC12CC3CC(CC(C3)C1)C2)c1cc(F)c(F)cc1Cl	0
COC(=O)c1ccc(COC(=O)c2cccnc2Cl)cc1	-1
Cc1nc2ccccc2n1-c1ccccc1	0
CCc1cccc(C)c1NC(=O)CN1C(=O)NC(CCc2ccccc2)C1=O (stereo not given)	15*	HuH7 TTR inh=-2;TTR up confirm=-1
COC(=O)[C@@]12CCCCC=C1N(CCc1ccc(Cl)cc1)C(=O)[C@H]2CC(=O)NCc1cccc(C(F)(F)F)c1	-1
CCOC(=O)C1=C(CSc2nc(-c3ccncc3)ccc2C#N)OC(N)=C(C#N)C1c1ccc(OC)cc1 (stereo not given)	2
CN(C)CCNc1ccc(CO)c2oc3ccc(O)cc3c(=O)c12	16*	HuH7 TTR inh=-92;TTR up confirm=13*
COc1ccccc1NC(=O)Cc1noc(CSc2nnc(N)s2)n1	11*	HuH7 TTR inh=-21;TTR up confirm=1
O=C(NCCCc1ccccc1)[C@H](Cc1ccccc1)NC1(C(=O)NCCc2c[nH]c3ccccc23)CCOCC1	1
N#Cc1ccc(C(=O)Oc2coc(CSc3ncccn3)cc2=O)cc1	2
CS(=O)(=O)c1ccccc1C(=O)N(CCc1ccccc1)Cc1ccccc1	-2
O=C1CCN(Cc2ccccc2)C(=S)N1	2
Cc1cn([C@H]2C[C@H](O)[C@@H](CNCc3ccc(N4CCN(C)CC4)cc3F)O2)c(=O)[nH]c1=O	3
Cc1cccc(NC(=O)c2ccc(S(=O)(=O)N3CCOCC3)cc2)n1	0
O=C(COc1ccccc1-c1ccccc1)NNC(=O)NC1CCCCC1	-1
CS(=O)(=O)N1N=C(c2ccco2)CC1c1ccc(Br)cc1 (stereo not given)	18*	HuH7 TTR inh=-19;TTR up confirm=0
CCOC(=O)NC(CC(=O)O)c1ccc(OC)c(OC)c1 (stereo not given)	9.7*	HuH7 TTR inh=6;TTR up confirm=-1
SMILES	TTR transcr act	others
C[C@H]1C2CC(OC(=O)Nc3cccc(C(F)(F)F)c3)C(C2)[C@H]2CCCCN21 (stereo not given in full)	-2
NC(=O)C(NC(=O)OCc1ccccc1)c1ccccc1 (stereo not given)	-2
Cc1ccccc1NC(=O)C1C2CCC(O2)C1C(=O)O (stereo not given)	2
O=C(NCc1ccc(OC(F)(F)F)cc1)c1cc(-c2ccccc2)nn1CC1CC(c2cccnc2)=NO1 (stereo not given)	0
CC(C)[C@H](NC(=O)OCc1ccccc1)C(=O)NCc1ccccc1	1
O=C(OCc1cn(Cc2ccc(Cl)cc2)nn1)N1CCOCC1	1
CC(C)CNS(=O)(=O)/C=C/c1cc2c(cc1CNC(=O)OC(C)(C)C)OCO2	-2
CN(C)S(=O)(=O)c1ccc2nc(COCc3nc4ccc(S(=O)(=O)N(C)C)cc4[nH]3)[nH]c2c1	0
Cc1ccnc(NC(=S)N2CCC(Nc3cccc(C(F)(F)F)c3)CC2)c1	5
COc1ccc(C(=O)Nc2ccnn2C2CCN(C(=O)c3cc(C)on3)CC2)cc1	0
CN1C(=O)C(O)(CC(=O)c2cccs2)c2ccccc21 (stereo not given)	18*	HuH7 TTR inh=-10;TTR up confirm=-1
COc1ccc(CNC(=O)c2noc(C)c2[N+](=O)[O-])cc1	3
Cc1nn2cc(-c3ccccc3)nc2[nH]c1=O	10*	HuH7 TTR inh=1;TTR up confirm=0
Cc1cc(/C=N/N2CCN(C)CC2)c(C)n1-c1ccccc1F	9.7*	HuH7 TTR inh=-12;TTR up confirm=1
CC(C)CC(CCOCCO)NC(=O)OCc1ccccc1[N+](=O)[O-] (stereo not given)	0

Compound activity (PubChem)
